# Bioassay records as filed in PubChem.
# This is a sample that favours compounds with a hit; in the whole collection about 10% have one here.
# GPT2 inhibitor: blocks human glutamate pyruvate transaminase 2. Q8TD30. Recombinant GPT2, coupled pyruvate oxidase/HRP Amplex Red fluorescence. Potency, µM (top dose mostly 57.7 µM), without a hit: at the top dose activity change, negative = inhibition, hits mostly inhibitors. 100,000 tested, 0.25% active. AID 1671188; further: nearly all actives have a fitted effect of over 60% in size
#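 Fluorescence of coupled pyruvate oxidase/HRP/Amplex Red system (50uM Amplex, 30 min, dark) reports pyruvate formed by GPT2. Enzyme reaction: 10ng/uL GPT2, 2mM L-alanine, 250uM a-KG, 30 min room temperature, pH 7.5; 50uM AOA control.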
# HEK293 tox: cytotoxic compounds in HEK 293 cells | HEK 293 viability, ATP luminescence (CellTiter-Glo), 48-72 h | Potency, µM (series often up to 115 µM), inactives show at the top dose activity change, negative = cytotoxicity, most hits filed as inhibitors | 94,000 tested, 6.6% active | AID 1345083; further: nearly all actives have a fitted effect of over 60% in size
#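 ATP-coupled CellTiter-Glo luminescence served as viability read-out, recorded 10 min after reagent addition at room temperature. HEK 293 cells, 250 cells/well, had been incubated with pintool-transferred compound for 48 or 72 hr at 37 degree Celsius.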
# Luciferase inh: Photinus pyralis luciferase inhibition | 76,000 tested, 2.5% active | P08659 | Potency, µM (highest dose often 115 µM), hits mostly inhibitors | purified P. pyralis luciferase, luminescence, biochemical; further: nearly all actives have a fitted effect of over 65% in size
#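 Purified 10nM P. pyralis luciferase with 10uM D-luciferin and 10uM ATP in 50mM Tris acetate pH 7.5, 10mM Mg acetate, 0.01% Tween-20, 0.05% BSA. qHTS titration; luminescence read by CCD imager.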
# 3T3 cytotox: kills NIH 3T3 cells; AID 1345082; 94,000 tested, 4.3% active; Potency, µM (series often up to 96.7 µM), for the others: top-dose activity change, negative = cytotoxicity, usual class: inhibitors; NIH 3T3 viability, CellTiter-Glo ATP luminescence, 48-72 h; further: nearly all actives have a fitted effect of over 55% in size
#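 Luminescent ATP readout (CellTiter-Glo, 10 min RT) after 48 or 72 hr compound exposure of NIH 3T3 cells seeded at 400 cells/well in 1536-well format; quantitative HTS.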
# NPR1 antag: blocks ANP-stimulated signaling of human Npr1 receptor; P16066; HEK293 hNpr1 GloSensor cGMP, ANP-stimulated luminescence; Potency, µM (doses to about 46.3 µM), without a hit: at the top dose activity change, negative = inhibition, actives largely listed as inhibitors; 76,000 tested, 1.6% active; AID 1347048; calls by dose curve; further: nearly all actives have a fitted effect of over 60% in size
#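 Compound pre-incubated 30 min at room temperature on GloSensor-loaded HEK293 cells stably carrying hNpr1 and the pGS-40F cGMP biosensor. Stimulation uses hNppA at 0.1 nM final; luminescence is taken at baseline and 20 min post-agonist.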
# * marks the source's active call; other numbers are inactive results; i = inactive; u = inconclusive; x = not tested or not shown; ! = a repeat was not active; [ ] = another dose, or the depositor's remark. Unless noted, the call rests on the fitted dose curve; in most records, active means well fitted curve in the direction sought with a large enough effect; inconclusive means small, poorly fitted or top-dose-only effect, or another doubt; inactive means no such curve, though single readings can be large; an effect the other way counts as inactive or inconclusive. On the % scale 0 is the no-effect control and ±100 the full control effect; potency means the concentration at half of the fitted maximal effect.
SMILES,GPT2 inhibitor,HEK293 tox,Luciferase inh,3T3 cytotox,NPR1 antag
Cc1ccc(-n2c(C3CCN(C(=O)c4ccc(C#N)cc4)CC3)n[nH]c2=O)cc1,-29%,-12%,i,35µM*,8%
CC(C)(C)NC(=O)C[C@@H]1CCNC[C@@H]1Cc1cc(COc2ccccc2)on1,-6%[88.5 µM],u,i,-17%[174 µM],5%[70.6 µM]
CC(=O)NC1(C)CCN(Cc2ccc(-c3cccc(Cl)c3)cc2)C1 (centres undefined),-1%[88.5 µM],89µM*,i,u,-22%[70.6 µM]
O=C1NC(=NC2CCCCC2)C2(CCCN(Cc3ccc(F)cc3)C2)N1c1cc(F)cc(F)c1 (centres undefined),i,u,x,u,x
COCCNC(=O)c1ccc2nc(-c3cccnc3Cl)oc2c1,-2%[88.5 µM],i,x,-14%[138 µM],x
CC(C)Nc1ncnc2c1CN(C1CCCNCC1)C(=O)CN2C (centres undefined),-15%,-10%,x,-3%,x
CN1c2cc(C(=O)Nc3ccc(Cl)c(Cl)c3)ccc2C(=O)N2CCCCCC21 (centres undefined),-2%,-30%,i,u,-1%
Cc1cccc(-c2noc([C@@H]3Cc4nc[nH]c4CN3C(=O)Nc3cccc(F)c3)n2)c1,0%[88.5 µM],71µM*,63µM*,35µM*,u
O=C(Nc1ccc(=O)n2c1[C@@H]1C[C@@H](CN(C(=O)COc3ccccc3)C1)C2)c1cncnc1,-49%,-6%,i,-9%,1%
O=C(NC1CCCN(c2cc(-c3ccc(F)cc3)[nH]n2)C1)c1cc(F)ccc1F (centres undefined),-25%,45µM*,i,u,-21%
CC(=O)NC1CCCc2c1[nH]c1ccc(Cl)cc21 (centres undefined),-13%,u,i,u,-1%
COC(=O)NC1CCN(Cc2ccc(-c3ccsc3)cc2)C1 (centres undefined),-1%[88.5 µM],100µM*,x,u,x
Cc1nc(CN2C(=O)OC3(CCN(Cc4ccc(C(C)C)cc4)CC3)C2(C)c2ccccc2)cs1 (centres undefined),-13%,u,i,45µM*,3%
COc1ccccc1-c1ccc(CN2CCCCC2C(=O)NCc2ccc3c(c2)OCO3)cc1 (centres undefined),x,25µM*,x,u,x
CNC(=O)[C@@H](c1ccc(OC)cc1)N1CCC[C@H]1C(=O)NCC1CCCCC1,-6%[88.5 µM],u,i,100µM*,0%[70.6 µM]
COc1ccccc1Nc1ccnc(N2CCN(C(=O)Nc3ccc(Cl)cc3)CC2)n1,i,40µM*,x,40µM*,x
Cc1coc2c1C(=O)C(=O)c1c-2ccc2c(C)cccc12,2.2µM*!,x,x,x,x
c1ccc(CCNc2ncncc2-c2nc(-c3ccccc3)no2)cc1,i,u,i,-3%,1%
O=C(NC1CCN(c2nccc(Nc3ccccc3F)n2)CC1)c1ccc(C(F)(F)F)cc1,i,25µM*,x,35µM*,x
CCOC(=O)C1CCCN(C(=O)c2nc3sccn3c2-c2cccc(C#N)c2)C1 (centres undefined),i,u,x,-23%,x
Cc1ccc(NC(=O)C2CCN(C(=O)c3ncn4c3COC(c3ccc(F)cc3)C4)CC2)cc1Cl (centres undefined),i,u,28µM*,u,-12%
COc1ccc(-c2ccc3ncc(Nc4cccc(Cl)c4)n3n2)cn1,u,45µM*,i,u,u
CCN1C(=O)CCc2cc(NC(=O)c3ccc(OC)cc3C)ccc21,5%,71µM*,25µM*,u,-2%
C#CCNC(=O)[C@@H]1CCCN1c1nccc(Nc2ccccc2Cl)n1,3%,u,x,-22%,x
COC(=O)[C@@H]1[C@H]2C[C@H]3c4[nH]c5ccccc5c4CCN3C[C@@H]2CC[C@@H]1O,2%,x,x,x,x
N[C@H]1CO[C@H]2[C@@H]1OC[C@@H]2n1cc(-c2ccccn2)nn1,u,126µM*,i,u,-4%[70.6 µM]
CCc1cccc2c(C(CC(=O)NCc3ccc(F)cc3)c3cccc(OC)c3OC)c[nH]c12 (centres undefined),5%,u,i,u,0%
